The record followed here is PubChem BioAssay (EPA / NIEHS).

Assay [1] in a line: ATG_NFI_CIS: Attagene CIS-FACTORIAL HepG2 Assay for human Nuclear Factor I (NFI) (AID 2282989). The conditions noted are these: HepG2 cis-regulatory reporter, NFI response element transcription; actives raise or lower the signal. In a few lines:
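Transfected HepG2 liver cells, exposed 24 h, supplied total RNA for oligo(dT) reverse transcription and reporter-specific PCR. Labelled, HpaI-cut fragments were sized by capillary electrophoresis; DMSO set the baseline for bidirectional fitting.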

Assay [2] deals with Myc proto-oncogene protein (Homo sapiens) (UniProt P01106). The assay can be described thus: ATG_Myc_CIS: Attagene CIS-FACTORIAL HepG2 Assay for human Myelocytomatosis (Myc) Proto-Oncogene Transcription Factor (AID 2282990). The conditions noted are these: HepG2, Attagene cis-reporter transcription factor activity; actives raise or lower the signal. Summed up:
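HepG2, transient MRTU transfection (cis promoters, endogenous TFs); 24 h dosing; TriZol RNA → oligo(dT) RT → PCR → 6-FAM primer extension → HpaI cut → CE. Bidirectional fit vs DMSO.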

Assay [3] in a line: ATG_NRF2_ARE_CIS: Attagene CIS-FACTORIAL HepG2 Assay for human Nuclear Factor Erythroid 2 Related Factor 2 (NFR2) response to Antioxidant Response Elements (ARE) (AID 2282992).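 On AC50: reporter mRNA level measured by RT-PCR and capillary electrophoresis fluorescence.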 The following applies: HepG2 Attagene ARE/NRF2 reporter, transcription factor activity; actives raise or lower the signal. Summed up:
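Cis-factorial assay: transfected HepG2 reporter library, 24 h dosing, mRNA readout via RT-PCR/CE; DMSO-referenced bidirectional analysis.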

Assay [4] is described as follows: ATG_Oct_MLP_CIS: Attagene CIS-FACTORIAL HepG2 Assay for human Octamer-Binding Transcription Factor (Oct) (AID 2282993). The following applies: HepG2 Attagene cis-factorial Oct reporter, mRNA; actives raise or lower the signal. Summed up:
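Using HepG2 cells bearing transfected cis-reporter constructs, mRNA induction was read after 24 h by fluorescent RT-PCR and capillary electrophoresis, with DMSO defining baseline for gain- or loss-of-signal fits.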

The target of assay [5] is Cellular tumor antigen p53 (Homo sapiens) (UniProt P04637). The assay can be described thus: ATG_p53_CIS: Attagene CIS-FACTORIAL HepG2 Assay for human p53 Transcription Factor (AID 2282994). The following applies: HepG2 p53 cis-element reporter, Attagene mRNA; actives raise or lower the signal. In a few lines: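 Using HepG2 hepatoma cells carrying cis-acting multiplexed reporters, mRNA induction is detected after a 24 h exposure. Gain- and loss-of-signal responses are fitted relative to DMSO-treated cells.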

The nature of assay [6]: BSK_3C_TissueFactor: BioMAP Diversity Plus: 3C Assay for Tissue Factor Biomarker Activity (AID 2282997). The conditions noted are these: BioMAP 3C HUVEC, tissue factor biomarker readout; actives raise or lower the signal. Summed up:
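Values derive from bidirectional curve fitting against DMSO of Tissue Factor ELISA signals, taken 24 h after dosing primary human umbilical vein endothelial cells.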

Assay [7] in a line: BSK_3C_uPAR: BioMAP Diversity Plus: 3C Assay for Urokinase-type plasminogen activator receptor (uPAR) Biomarker Activity (AID 2282998). The following applies: BioMAP 3C HUVEC, uPAR biomarker ELISA; actives raise or lower the signal. In a few lines:
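In this endothelial cell-based assay, human umbilical vein primary cells were treated with chemicals and harvested at 24 h. uPAR was quantified using ELISA, with gains or losses fitted relative to DMSO controls.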
For orientation: ELISA stands for enzyme-linked immunosorbent assay.

Assay [8] is described as follows: BSK_3C_VCAM1: BioMAP Diversity Plus: 3C Assay for Vascular cell adhesion molecule 1 (VCAM1) Biomarker Activity (AID 2282999). The conditions noted are these: BioMAP 3C HUVEC, VCAM1 ELISA, cytokine-stimulated; actives raise or lower the signal. Summed up:
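Endothelial cells from human umbilical vein are treated with test chemical. At 24 h, VCAM-1 is measured by ELISA, and responses in either direction are fitted relative to DMSO.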

A short description of assay [9]: BSK_4H_Eotaxin3: BioMAP Diversity Plus: 4H Assay for Eotaxin 3 Biomarker Activity (AID 2283000).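 Further: CCL26 protein level quantified by ELISA in parallel with SRB cytotoxicity check.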 The conditions noted are these: primary human endothelial cells (HUVEC); actives raise or lower the signal. In a few lines: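 Endothelial primary cells (human umbilical vein) exposed to compound for 24 h. ELISA detection of Eotaxin-3.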
The target of assay [10] is human Peroxisome Proliferator-activated Receptor alpha (PPARa), PPARA (gene 5465) (UniProt Q07869). Nature of the assay: ATG_PPARa_TRANS: Attagene TRANS-FACTORIAL HepG2 Assay for human Peroxisome Proliferator-activated Receptor alpha (PPARa) (AID 2283001; active means hit-call score of the fitted dose curve at least 0.9, where 1 is the maximum;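 on AC50: potency for gain of reporter signal over DMSO so agonist or activator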). Summed up: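 Reporter transcripts from GAL4-UAS units in transfected HepG2 were quantified 24 h after dosing. Detection used reverse transcription, PCR, fluorescent primer extension and capillary electrophoresis, with DMSO as baseline.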

Assay [11] addresses human Peroxisome Proliferator-activated Receptor delta (PPARd), PPARD (gene 5467) (UniProt Q03181). Nature of the assay: ATG_PPARd_TRANS: Attagene TRANS-FACTORIAL HepG2 Assay for human Peroxisome Proliferator-activated Receptor delta (PPARd) (AID 2283002; active means hit-call score of the fitted dose curve at least 0.9, where 1 is the maximum). Summed up:
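Transient HepG2 transfection (multiple GAL4-UAS RTUs, chimeric receptor-Gal4); 24 h dosing; total RNA → oligo(dT) RT → PCR → 6-FAM primer extension → HpaI cut → CE. Positive direction vs DMSO.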

Read-out in assay [12]: Intercellular Adhesion Molecule 1 (ICAM1), ICAM1 (gene 3383)
Nature of the assay: BSK_3C_ICAM1: BioMAP Diversity Plus: 3C Assay for Intercellular Adhesion Molecule 1 (ICAM1) Biomarker Activity (AID 2283003). The following applies: primary human endothelial cells (HUVEC); actives raise or lower the signal. In a few lines:
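Human vascular endothelial primary cells, 3C conditions, 24 h treatment. ICAM-1 by ELISA.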

Assay [13] addresses Retinoic acid receptor alpha (Homo sapiens) (UniProt P10276). Nature of the assay: ATG_RARa_TRANS: Attagene TRANS-FACTORIAL HepG2 Assay for human Retinoic Acid Receptor alpha (RARa) (AID 2283005; active means hit-call score of the fitted dose curve at least 0.9, where 1 is the maximum). Summed up:
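Reporter transcripts, measured by RT-PCR with fluorescent labeling and capillary electrophoresis after 24 h dosing, reflect activity of an exogenous human RARa–GAL4 fusion in transiently transfected HepG2. Fitted for increase relative to DMSO.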

The nature of assay [14]: BSK_3C_Proliferation: Cell Proliferation Assessment in the BioMAP Diversity Plus: 3C Assay (AID 2283006). The conditions noted are these: primary human endothelial cells (HUVEC). Summed up: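 Proliferation of human vascular endothelial primary cells after 48 h dosing, quantified as SRB-stained protein at 560 nm relative to DMSO.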
Assay [15] addresses Peroxisome proliferator-activated receptor gamma (Homo sapiens) (UniProt P37231). Nature of the assay: ATG_PPARg_TRANS: Attagene TRANS-FACTORIAL HepG2 Assay for human Peroxisome Proliferator-activated Receptor-gamma (PPARg) (AID 2283007; active means hit-call score of the fitted dose curve at least 0.9, where 1 is the maximum). Summed up: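 Chimeric NR-Gal4 transactivation is measured in transiently transfected HepG2 cells by reporter mRNA induction at 24 h. Detection uses RT-PCR with fluorescent labelling and capillary electrophoresis; DMSO defines baseline.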

The target in assay [16] is Nuclear receptor subfamily 1 group I member 2 (Homo sapiens) (UniProt O75469). Nature of the assay: ATG_PXR_TRANS: Attagene TRANS-FACTORIAL HepG2 Assay for human Pregnane X Receptor (PXR) (AID 2283008; active means hit-call score of the fitted dose curve at least 0.9, where 1 is the maximum). Summed up:
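Fluorescence intensity of FAM-labelled, HpaI-digested reporter amplicons, separated by capillary electrophoresis, quantifies induction. HepG2 cells with PXR-Gal4 trans-reporter system were exposed 24 h; DMSO defines baseline.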

Assay [17] in a line: ATG_NF_kB_CIS: Attagene CIS-FACTORIAL HepG2 Assay for human Nuclear Factor Kappa B (NF-kB) (AID 2282991). The conditions noted are these: HepG2 Attagene cis-factorial NF-kB reporter mRNA; actives raise or lower the signal. Summed up: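 DMSO served as negative control and baseline for bidirectional curve fitting. Transiently transfected HepG2 cells were dosed for 24 h, then reporter transcripts were measured by RT-PCR with capillary electrophoresis detection.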

Assay [18] deals with human Retinoic Acid Receptor beta (RARb), RARB (gene 5915) (UniProt P10826). The assay can be described thus: ATG_RARb_TRANS: Attagene TRANS-FACTORIAL HepG2 Assay for human Retinoic Acid Receptor beta (AID 2283004; active means hit-call score of the fitted dose curve at least 0.9, where 1 is the maximum). In a few lines:
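HepG2, transient MRTU transfection, NR–Gal4 chimera, 24 h treatment; RT-PCR plus CE fluorescence detection of reporter mRNA; gain of signal vs DMSO.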

Assay [19] deals with human Retinoic Acid Receptor gamma (RARg), RARG (gene 5916) (UniProt P13631). The assay can be described thus: ATG_RARg_TRANS: Attagene TRANS-FACTORIAL HepG2 Assay for human Retinoic Acid Receptor gamma (RARg) (AID 2283009; active means hit-call score of the fitted dose curve at least 0.9, where 1 is the maximum). Summed up:
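HepG2, RARg-GAL4 TRANS system, 24 h exposure; reporter mRNA by RT-PCR + CE fluorescence; increase over DMSO.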

For assay [20], the target named is human RAR-related Orphan Receptor beta (RORb), RORB (gene 6096) (UniProt Q92753). The assay can be described thus: ATG_RORb_TRANS: Attagene TRANS-FACTORIAL HepG2 Assay for human RAR-related Orphan Receptor beta (RORb) (AID 2283010; active means hit-call score of the fitted dose curve at least 0.9, where 1 is the maximum). Summed up: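 In this TRANS-format test, human HepG2 cells express chimeric NR-Gal4 fusion proteins driving GAL4-UAS reporters. After 24 h dosing, reporter transcripts are measured by fluorescent RT-PCR/capillary electrophoresis, with DMSO as negative control.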

Several values for one entry are separate records, joined by “and”; a condition that tells them apart may be missing. Identical values can stand only once. Results filed as inconclusive are left out. Activity calls are given as the source filed them. How the source made its calls, unless noted: active means hit-call score of the fitted dose curve at least 0.9, where 1 is the maximum; inactive means score below 0.9.

Peroxisome proliferator-activated receptor gamma (Homo sapiens), sequence (P37231 whole entry, looked up, the tested form may be a part): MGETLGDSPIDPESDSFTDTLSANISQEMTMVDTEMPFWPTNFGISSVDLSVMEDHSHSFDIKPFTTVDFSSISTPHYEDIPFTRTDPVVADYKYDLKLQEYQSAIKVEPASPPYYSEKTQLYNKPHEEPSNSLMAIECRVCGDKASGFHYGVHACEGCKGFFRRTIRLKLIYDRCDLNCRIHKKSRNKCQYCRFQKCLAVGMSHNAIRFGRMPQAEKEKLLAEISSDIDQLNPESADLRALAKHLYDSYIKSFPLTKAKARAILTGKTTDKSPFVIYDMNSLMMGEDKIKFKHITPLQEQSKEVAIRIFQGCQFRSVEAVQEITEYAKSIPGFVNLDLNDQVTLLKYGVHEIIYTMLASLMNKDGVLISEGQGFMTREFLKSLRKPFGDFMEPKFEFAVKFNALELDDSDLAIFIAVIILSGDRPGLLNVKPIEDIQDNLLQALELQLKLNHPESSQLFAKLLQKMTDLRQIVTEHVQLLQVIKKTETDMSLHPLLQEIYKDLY
human Peroxisome Proliferator-activated Receptor delta (PPARd), PPARD (gene 5467), sequence (Q03181 whole entry, looked up, the tested form may be a part): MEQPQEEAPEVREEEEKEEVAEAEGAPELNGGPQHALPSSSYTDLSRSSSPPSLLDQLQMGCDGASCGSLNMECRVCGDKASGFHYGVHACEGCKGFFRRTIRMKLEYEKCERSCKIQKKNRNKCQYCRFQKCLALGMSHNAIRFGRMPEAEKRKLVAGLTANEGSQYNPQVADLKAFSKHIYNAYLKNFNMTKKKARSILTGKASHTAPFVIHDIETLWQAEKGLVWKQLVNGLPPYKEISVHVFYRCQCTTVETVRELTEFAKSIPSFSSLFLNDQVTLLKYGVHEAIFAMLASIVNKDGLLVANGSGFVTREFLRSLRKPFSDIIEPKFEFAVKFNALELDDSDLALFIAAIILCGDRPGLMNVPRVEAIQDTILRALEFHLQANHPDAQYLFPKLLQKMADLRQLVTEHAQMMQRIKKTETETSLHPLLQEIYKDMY
Myc proto-oncogene protein (Homo sapiens), sequence (P01106 whole entry, looked up): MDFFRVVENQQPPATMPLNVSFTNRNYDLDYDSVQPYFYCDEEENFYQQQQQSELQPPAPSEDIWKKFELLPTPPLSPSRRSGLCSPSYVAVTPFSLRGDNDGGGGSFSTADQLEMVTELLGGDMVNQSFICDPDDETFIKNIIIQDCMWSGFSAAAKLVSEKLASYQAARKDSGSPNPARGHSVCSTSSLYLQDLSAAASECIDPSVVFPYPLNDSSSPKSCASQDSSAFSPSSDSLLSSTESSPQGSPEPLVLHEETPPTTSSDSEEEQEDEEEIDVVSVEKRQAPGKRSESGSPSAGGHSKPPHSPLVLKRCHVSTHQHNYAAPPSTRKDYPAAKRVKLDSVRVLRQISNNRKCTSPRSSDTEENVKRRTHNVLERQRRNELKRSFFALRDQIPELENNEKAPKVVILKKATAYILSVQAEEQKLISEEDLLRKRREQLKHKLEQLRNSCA
Cellular tumor antigen p53 (Homo sapiens), sequence (P04637 whole entry, looked up): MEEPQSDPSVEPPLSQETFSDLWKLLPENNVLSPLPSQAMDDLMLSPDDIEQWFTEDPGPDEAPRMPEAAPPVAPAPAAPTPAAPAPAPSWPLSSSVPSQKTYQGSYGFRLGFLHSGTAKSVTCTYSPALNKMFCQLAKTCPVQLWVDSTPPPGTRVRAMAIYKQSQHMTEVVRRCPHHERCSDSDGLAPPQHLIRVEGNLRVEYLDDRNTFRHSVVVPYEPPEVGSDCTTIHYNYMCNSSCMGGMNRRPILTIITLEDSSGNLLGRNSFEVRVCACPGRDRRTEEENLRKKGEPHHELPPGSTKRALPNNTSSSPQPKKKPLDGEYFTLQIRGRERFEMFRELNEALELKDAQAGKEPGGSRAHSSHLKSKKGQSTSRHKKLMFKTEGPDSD
human Peroxisome Proliferator-activated Receptor alpha (PPARa), PPARA (gene 5465), sequence (Q07869 whole entry, looked up, the tested form may be a part): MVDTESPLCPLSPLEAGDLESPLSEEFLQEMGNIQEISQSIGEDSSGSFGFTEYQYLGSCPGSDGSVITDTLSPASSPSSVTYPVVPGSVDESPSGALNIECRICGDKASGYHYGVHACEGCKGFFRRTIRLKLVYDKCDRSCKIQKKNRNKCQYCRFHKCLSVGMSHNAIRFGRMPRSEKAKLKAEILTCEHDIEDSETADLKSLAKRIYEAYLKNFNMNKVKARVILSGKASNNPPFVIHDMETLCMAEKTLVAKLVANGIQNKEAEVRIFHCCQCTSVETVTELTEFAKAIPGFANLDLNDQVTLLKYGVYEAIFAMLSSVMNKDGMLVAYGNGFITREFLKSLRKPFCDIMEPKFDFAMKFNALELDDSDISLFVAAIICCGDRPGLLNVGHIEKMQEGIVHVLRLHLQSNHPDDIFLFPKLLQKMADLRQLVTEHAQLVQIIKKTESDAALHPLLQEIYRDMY
Nuclear receptor subfamily 1 group I member 2 (Homo sapiens), sequence (O75469 whole entry, looked up, the tested form may be a part): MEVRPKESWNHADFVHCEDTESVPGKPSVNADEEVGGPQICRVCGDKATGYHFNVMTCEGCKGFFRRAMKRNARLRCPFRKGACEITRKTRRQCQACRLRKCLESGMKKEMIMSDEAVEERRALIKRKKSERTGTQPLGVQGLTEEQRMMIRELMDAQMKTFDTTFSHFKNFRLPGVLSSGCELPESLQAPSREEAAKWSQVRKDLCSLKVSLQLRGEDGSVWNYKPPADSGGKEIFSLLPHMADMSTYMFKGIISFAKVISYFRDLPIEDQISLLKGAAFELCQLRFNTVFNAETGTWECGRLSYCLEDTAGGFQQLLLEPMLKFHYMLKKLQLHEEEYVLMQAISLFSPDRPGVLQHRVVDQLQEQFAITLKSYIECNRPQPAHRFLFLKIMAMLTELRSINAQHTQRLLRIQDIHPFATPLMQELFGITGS
human Retinoic Acid Receptor gamma (RARg), RARG (gene 5916), sequence (P13631 whole entry, looked up, the tested form may be a part): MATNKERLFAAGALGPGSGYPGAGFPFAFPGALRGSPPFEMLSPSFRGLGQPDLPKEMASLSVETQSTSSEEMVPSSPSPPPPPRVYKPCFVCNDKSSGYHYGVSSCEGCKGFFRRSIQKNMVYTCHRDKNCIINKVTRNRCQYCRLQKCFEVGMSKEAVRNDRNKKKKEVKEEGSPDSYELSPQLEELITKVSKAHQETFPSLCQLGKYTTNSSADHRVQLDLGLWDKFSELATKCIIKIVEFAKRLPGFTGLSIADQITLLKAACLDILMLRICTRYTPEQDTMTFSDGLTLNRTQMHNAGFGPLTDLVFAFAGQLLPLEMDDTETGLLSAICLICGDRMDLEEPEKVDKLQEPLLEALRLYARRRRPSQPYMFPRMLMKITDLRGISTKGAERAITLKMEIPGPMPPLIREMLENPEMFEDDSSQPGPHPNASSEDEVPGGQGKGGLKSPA
human Retinoic Acid Receptor beta (RARb), RARB (gene 5915), sequence (P10826 whole entry, looked up, the tested form may be a part): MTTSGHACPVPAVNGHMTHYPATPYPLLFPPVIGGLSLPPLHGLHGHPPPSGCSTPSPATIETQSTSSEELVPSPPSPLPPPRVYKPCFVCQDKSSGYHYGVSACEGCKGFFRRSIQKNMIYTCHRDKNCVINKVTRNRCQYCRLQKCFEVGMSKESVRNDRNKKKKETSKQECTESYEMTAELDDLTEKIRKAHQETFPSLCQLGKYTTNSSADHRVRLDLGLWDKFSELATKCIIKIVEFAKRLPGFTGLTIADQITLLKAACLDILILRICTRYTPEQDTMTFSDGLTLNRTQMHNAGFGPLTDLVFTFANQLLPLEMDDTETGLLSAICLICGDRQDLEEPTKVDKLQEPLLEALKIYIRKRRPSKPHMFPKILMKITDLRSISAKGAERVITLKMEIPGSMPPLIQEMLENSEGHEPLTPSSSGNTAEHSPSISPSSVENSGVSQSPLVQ
Retinoic acid receptor alpha (Homo sapiens), sequence (P10276 whole entry, looked up, the tested form may be a part): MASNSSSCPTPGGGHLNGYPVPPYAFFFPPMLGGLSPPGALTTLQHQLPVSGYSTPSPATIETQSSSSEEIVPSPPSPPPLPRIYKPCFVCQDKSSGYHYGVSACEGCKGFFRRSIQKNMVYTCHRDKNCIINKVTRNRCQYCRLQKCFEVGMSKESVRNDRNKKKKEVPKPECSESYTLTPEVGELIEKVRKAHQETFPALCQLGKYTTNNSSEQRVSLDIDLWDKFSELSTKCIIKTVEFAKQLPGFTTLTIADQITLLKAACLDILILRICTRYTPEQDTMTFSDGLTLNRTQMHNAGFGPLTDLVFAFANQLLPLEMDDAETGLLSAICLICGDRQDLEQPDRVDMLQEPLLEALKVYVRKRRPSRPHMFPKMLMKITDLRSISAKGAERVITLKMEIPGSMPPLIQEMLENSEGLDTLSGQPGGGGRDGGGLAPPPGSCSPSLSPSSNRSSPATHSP
human RAR-related Orphan Receptor beta (RORb), RORB (gene 6096), sequence (Q92753 whole entry, looked up, the tested form may be a part): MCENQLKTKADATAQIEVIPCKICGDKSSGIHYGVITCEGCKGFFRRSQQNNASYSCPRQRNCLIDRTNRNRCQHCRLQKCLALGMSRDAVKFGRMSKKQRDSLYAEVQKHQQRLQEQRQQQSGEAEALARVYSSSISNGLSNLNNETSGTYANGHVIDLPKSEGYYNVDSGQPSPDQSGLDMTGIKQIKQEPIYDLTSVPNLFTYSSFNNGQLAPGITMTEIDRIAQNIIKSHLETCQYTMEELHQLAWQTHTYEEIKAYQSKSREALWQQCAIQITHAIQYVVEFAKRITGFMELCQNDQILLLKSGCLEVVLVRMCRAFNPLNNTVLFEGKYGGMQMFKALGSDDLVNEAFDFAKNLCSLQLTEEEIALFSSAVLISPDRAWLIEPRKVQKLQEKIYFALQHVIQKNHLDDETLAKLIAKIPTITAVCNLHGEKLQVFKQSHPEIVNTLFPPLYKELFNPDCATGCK

What is called AC50 is the concentration at which the activity in the assay is half-maximal. For the compound `O=C(O)C(F)(F)C(F)(F)C(F)(F)C(F)(F)C(F)(F)F`, the outcome in assay [1], in [2], in assay [3], in assay [4], in assay [5] and in [6] was inactive. The result in [7], in assay [8], in [9], in [11], in assay [12] and in assay [13] was inactive. The result in assay [14], in assay [15] and in assay [16] was inactive. The AC50 in assay [10] is 36.7 µM (active) and 70.9 µM (active).
As for `CCC(C)(CC)c1cc(NC(=O)c2c(OC)cccc2OC)on1`, the compound was classed as inactive in assay [1], in [2], in assay [17], in assay [6], in assay [7] and in [8]. The result in assay [9], in [11], in assay [12], in assay [14] and in assay [15] was inactive. Moreover, the AC50 in assay [3] was 0.289 µM (active); in assay [4], 1.64 µM (active); in assay [16] it was 692 nM (active).
In the case of `CCOCCOC(C)=O`, the call in assay [1], in assay [2], in [3], in assay [4], in assay [5] and in assay [6] was inactive. Also, the outcome in assay [7], in assay [8], in assay [9], in assay [11], in [12] and in assay [14] was inactive. Besides, the compound was classed as inactive in [15] and in assay [16].
For `C1CC2OC2CC1C1CO1` (stereo unspecified), the call in assay [1], in assay [2], in [17], in [4], in assay [5] and in assay [6] was inactive. Further, the result in assay [7], in assay [8], in assay [9], in assay [12] and in assay [14] was inactive. Besides, the AC50 in assay [3] is 123 µM (active).
As for `N#Cc1ccc(N(CC(N)=O)CC(F)(F)F)cc1C(F)(F)F`, the compound was classed as inactive in [1], in [2], in assay [4], in assay [5], in assay [6] and in assay [7]. Also, the result in assay [8], in [9], in assay [12], in [18], in assay [14] and in [15] was inactive. The call in assay [16] and in assay [19] was inactive. Also, the half-maximal activity concentration (AC50) in assay [3] was 170 µM (active).
Consider `O=C(NC(=O)c1cc(F)c(F)cc1Cl)Nc1cc(F)ccc1N1CCC(C(=O)O)CC1`, for which the outcome in [1], in assay [2], in [4], in assay [5], in [6] and in assay [7] was inactive. The outcome in assay [8], in [9], in assay [10], in assay [12], in assay [14] and in assay [16] was inactive. Further, the result in assay [20] was inactive. Further, the AC50 in assay [3] was 16.5 µM (active); in assay [15] it was 954 nM (active).
